Screens: PubChem BioAssay, National Center for Advancing Translational Sciences (NCATS)
GLP1R ag: qHTS of GLP-1 Receptor Agonists; Potency, µM (doses to about 45.6 µM), usual class: activators; 380,000 tested, 0.007% active; AID 624172, 2012; Glucagon-like peptide 1 receptor (Homo sapiens), P43220; HEK293 GLP-1R CRE-luciferase, luminescence, 4-6 h; cells express a hypersensitive GLP-1R form
GLP1R inv ag: qHTS of GLP-1 Receptor Inverse Agonists (Inhibition Mode); Potency, µM (highest dose often 38.3 µM), usual class: inhibitors; 410,000 tested, 1.6% active; HEK293 GLP-1R CRE-luciferase, luminescence, 24 h; GLP-1R form is constitutively active; Glucagon-like peptide 1 receptor (Homo sapiens), P43220; also: nearly all actives have a fitted effect of over 55% in size
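Luminescence readout: a drop in cAMP-driven luciferase signal flags inverse agonism at a constitutively active GLP-1R stably expressed in HEK293. Compound exposure lasted 24 hr at 37 deg C, 5% CO2.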
GLP1R cytotox: qHTS of GLP-1 Receptor Inverse Agonists: Cytotox Screen | AID 624418, 2012 | 410,000 tested, 0.13% active | HEK293 cAMP-luciferase reporter cells, luminescence, 24 h | Potency, µM (series often up to 38.3 µM), usual class: inhibitors;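 also: loss of luciferase light is scored as toxicity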
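Here, cytotoxicity is scored as loss of luminescence. The MLSMR collection was tested on cells seeded in medium containing 10% Nu serum, with a 24 hr compound exposure preceded by 12 hours of culture.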
PTHR1 agonist: qHTS for PTHR1 Agonists: Primary Screen; Parathyroid hormone/parathyroid hormone-related peptide receptor (Homo sapiens), Q03431; HEK293 GP2 PTHR1 cells, GloSensor cAMP luminescence, 1 h; Potency, µM (highest dose often 115 µM), hits mostly activators; 410,000 tested, 0.075% active; also: nearly all actives have a fitted effect of over 55% in size
Target sequence (Q03431 whole entry, looked up): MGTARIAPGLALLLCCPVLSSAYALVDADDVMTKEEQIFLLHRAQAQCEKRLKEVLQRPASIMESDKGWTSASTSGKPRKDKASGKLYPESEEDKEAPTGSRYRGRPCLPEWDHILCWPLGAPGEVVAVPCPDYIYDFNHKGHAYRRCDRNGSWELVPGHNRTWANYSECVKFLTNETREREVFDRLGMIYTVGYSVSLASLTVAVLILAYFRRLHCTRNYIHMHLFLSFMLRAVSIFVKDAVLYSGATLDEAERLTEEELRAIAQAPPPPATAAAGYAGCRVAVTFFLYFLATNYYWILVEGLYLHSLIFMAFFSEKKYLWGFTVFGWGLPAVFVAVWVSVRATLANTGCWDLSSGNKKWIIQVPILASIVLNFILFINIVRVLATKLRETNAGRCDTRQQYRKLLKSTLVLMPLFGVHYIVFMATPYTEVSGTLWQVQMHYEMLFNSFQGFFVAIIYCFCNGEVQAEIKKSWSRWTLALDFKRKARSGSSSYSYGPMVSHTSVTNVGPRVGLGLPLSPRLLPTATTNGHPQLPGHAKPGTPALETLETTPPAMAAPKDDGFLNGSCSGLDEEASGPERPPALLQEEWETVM
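HEK-293-derived GP2 cells expressing PTHR1 and a GloSensor cAMP reporter, 3,000/well, plated overnight, given luciferin plus IBMX (each 0.5 mM as added) for 1 h at 37 °C, then compound for 1 h at 37 °C. Luminescence was read after 15 min at room temperature.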
A number is an active result. Only some compounds are listed: those with a hit (about 1.7% of all), similar ones and a draw of the others. Calls follow the shape of the dose curve; as a rule, active = well fitted curve in the direction sought with a large enough effect; inconclusive = small, poorly fitted or top-dose-only effect, or another doubt; inactive = no such curve, though single readings can be large; an effect the other way counts as inactive or inconclusive.

For COc1cccc(C(=O)NCCc2csc(-c3ccc(Cl)cc3)n2)c1 the results were GLP1R inv ag inconclusive, GLP1R cytotox inactive and PTHR1 agonist inactive.
`CCCCNC(=S)N1CCN(C(c2ccccc2)c2ccccc2)CC1` gave GLP1R ag inactive, GLP1R inv ag 8.91µM, GLP1R cytotox inactive and PTHR1 agonist inactive.
CCNC(=O)C1CCN(Cc2cc3ccccc3n2Cc2ccc(C)cc2)CC1 was read as GLP1R inv ag inactive, GLP1R cytotox inactive and PTHR1 agonist inactive.
`CCOc1ccc(N2C(=O)C(CC(=O)Nc3ccc(F)cc3)N(Cc3ccccn3)C2=S)cc1` (centres undefined) gave GLP1R ag inactive, GLP1R inv ag 10µM, GLP1R cytotox inactive and PTHR1 agonist inactive.
Screening COC(=O)[C@@]12C[C@@H](CC(=O)NCC34CC5CC(CC(C5)C3)C4)C(=O)N(Cc3ccco3)C1=CCC(C)(C)C2 returned GLP1R inv ag 10µM, GLP1R cytotox inactive and PTHR1 agonist inactive.
For COCCOc1ccc(C(F)(F)F)cc1NC(=O)c1ccccc1 the results were GLP1R ag inactive, GLP1R inv ag inactive, GLP1R cytotox inactive and PTHR1 agonist inactive.
Screening Cc1cnc(CN2CCc3c([nH]c4ccccc34)C2CC(C)C)[nH]1 (centres undefined) returned GLP1R ag inactive, GLP1R inv ag inconclusive, GLP1R cytotox inactive and PTHR1 agonist inactive.
`CO[C@H]1C[C@@H]2CC[C@@H](C)[C@@](O)(O2)C(=O)C(=O)N2CCCC[C@H]2C(=O)O[C@H]([C@H](C)C[C@@H]2CC[C@@H](O)[C@H](OC)C2)CC(=O)[C@H](C)/C=C(\C)[C@@H](O)[C@@H](OC)C(=O)[C@H](C)C[C@H](C)/C=C/C=C/C=C/1C` gave GLP1R ag inactive.
CCOC(=O)C(C)N1C(=O)S/C(=C/c2cc(C)n(-c3ccncc3)c2C)C1=O (centres undefined) was read as GLP1R ag inactive, GLP1R inv ag inconclusive, GLP1R cytotox inactive and PTHR1 agonist inactive.
`COc1ccc(CC2(CO)CCN(CC3=Cc4cc(Cl)ccc4OC3)CC2)cc1` gave GLP1R ag inactive, GLP1R inv ag 2.8µM, GLP1R cytotox inconclusive and PTHR1 agonist inactive.
`Nc1nc(SCc2ccccc2)c2ncn(Cc3ccccc3)c2n1` gave GLP1R ag inactive, GLP1R inv ag 7.9µM, GLP1R cytotox inactive and PTHR1 agonist inactive.
Screening S=C(NCCN1CCOCC1)N/N=C/c1cccs1 returned GLP1R ag inactive, GLP1R inv ag 3.2µM, GLP1R cytotox inactive and PTHR1 agonist inactive.
CCCCc1ccc(NC(=O)C2CCCC2)cc1 was read as GLP1R ag inactive, GLP1R inv ag 10µM, GLP1R cytotox inactive and PTHR1 agonist inactive.
COc1ccc(-c2nc(SCCOc3cc(C)ccc3C(C)C)n3[nH]c(=O)cc3n2)cc1 was read as GLP1R inv ag inactive, GLP1R cytotox inactive and PTHR1 agonist inactive.
For Cc1ccc(-c2nc(S(=O)(=O)c3ccc(C)cc3)c(N3CCCCC3)o2)cc1 the results were GLP1R inv ag inactive, GLP1R cytotox inactive and PTHR1 agonist inactive.
Screening COc1cccc(/C=C2\SC(=S)N(CCC(=O)NCCc3ccc(O)cc3)C2=O)c1 returned GLP1R ag inactive, GLP1R inv ag 4µM, GLP1R cytotox inconclusive and PTHR1 agonist inactive.
For COC(=O)[C@@]12C[C@@H](CC(=O)NCc3cccs3)C(=O)N(Cc3cccc4ccccc34)C1=CCC(C)(C)C2 the results were GLP1R inv ag 11µM, GLP1R cytotox inactive and PTHR1 agonist inactive.
Cc1ccc(C)c(N2CCN(C(=O)c3ccc4c(=O)n5c(nc4c3)CCCCC5)CC2)c1 was read as GLP1R ag inactive, GLP1R inv ag 1.8µM, GLP1R cytotox inactive and PTHR1 agonist inactive.
Screening Cc1ccc(NC(=O)c2ccc3c(c2)NC(=O)c2ccccc2S3)cc1 returned GLP1R inv ag inconclusive, GLP1R cytotox inactive and PTHR1 agonist inactive.
Screening CC(NC(=S)Nc1ccccc1Cl)C(c1ccccc1)N1CCOCC1 (centres undefined) returned GLP1R ag inactive, GLP1R inv ag inconclusive, GLP1R cytotox 10µM and PTHR1 agonist inactive.
Screening CCOc1ccc(NC(=O)c2c(NCc3sccc3C)sc3c2CCCCC3)cc1 returned GLP1R inv ag inactive, GLP1R cytotox inactive and PTHR1 agonist inactive.
Screening COc1cccc(NC(=O)CSc2nc3ccc(NC(=O)c4ccco4)cc3s2)c1 returned GLP1R inv ag inactive, GLP1R cytotox inactive and PTHR1 agonist inactive.
For CCCN(CCC)C(=O)Cn1c(SCc2cccc(F)c2)nc2cccnc21 the results were GLP1R inv ag inactive, GLP1R cytotox inactive and PTHR1 agonist inactive.
`CCCCCC(=O)Nc1nc(C)c(-c2csc(Nc3cc(OC)ccc3OC)n2)s1` gave GLP1R ag inactive, GLP1R inv ag inactive, GLP1R cytotox inactive and PTHR1 agonist 44.7µM.
`S=C(NCCCN1CCOCC1)N1CCN(c2nc(-c3ccc(Cl)cc3)cs2)CC1` gave GLP1R ag inactive, GLP1R inv ag 3.5µM, GLP1R cytotox inconclusive and PTHR1 agonist inactive.
For Cc1ccccc1Cn1cc(NC(=O)c2noc3c2CC(C(C)(C)C)CC3)cn1 (centres undefined) the results were GLP1R ag inactive, GLP1R inv ag inactive, GLP1R cytotox inactive and PTHR1 agonist inactive.
`Cn1nnc2c(NCc3ccc(Cl)cc3)ncnc21` gave GLP1R inv ag inactive, GLP1R cytotox inactive and PTHR1 agonist inactive.
`CN(C)c1ccc(C(CNS(=O)(=O)c2ccc(Br)cc2)N2CCOCC2)cc1` (centres undefined) gave GLP1R inv ag inactive, GLP1R cytotox inactive and PTHR1 agonist inactive.
`Fc1ccc(OCCOCCN2CCCC2)cc1` gave GLP1R ag inactive, GLP1R inv ag inactive, GLP1R cytotox inactive and PTHR1 agonist inactive.
Screening COC(=O)Cn1c(=N)n(CCN2CCCCC2)c2ccccc21 returned GLP1R ag inactive, GLP1R inv ag inactive, GLP1R cytotox inactive and PTHR1 agonist inactive.
For CC1Cc2ccccc2N1S(=O)(=O)c1cnc(Cl)c(Cl)c1 (centres undefined) the results were GLP1R ag inactive, GLP1R inv ag inconclusive, GLP1R cytotox inactive and PTHR1 agonist inactive.
Screening O=C(CSc1ncccn1)N1CCCCCC1 returned GLP1R ag inactive, GLP1R inv ag inactive, GLP1R cytotox inactive and PTHR1 agonist inactive.
`O=[N+]([O-])c1ccc(/C=C/c2ccc3ccccc3n2)cc1` gave GLP1R ag inactive, GLP1R inv ag 10µM, GLP1R cytotox inactive and PTHR1 agonist inactive.
O=C(Nc1ccc(Cl)cc1)N1CCCN(c2ccc(C(F)(F)F)cc2[N+](=O)[O-])CC1 was read as GLP1R ag inactive, GLP1R inv ag 2.82µM, GLP1R cytotox inconclusive and PTHR1 agonist inactive.
For CCOC(=O)c1ccc(NC(=S)N(CCCN2CCCC2)Cc2cccs2)cc1 the results were GLP1R ag inactive, GLP1R inv ag 2.8µM, GLP1R cytotox inconclusive and PTHR1 agonist inactive.
`Cc1ccc(S(=O)(=O)N2CCOCC2)cc1NC(=O)CN1CCN(C)CC1` gave GLP1R ag inactive, GLP1R inv ag inactive, GLP1R cytotox inactive and PTHR1 agonist inactive.
COc1ccc(-c2nc3sc(CCNC(=O)c4cccc(C(F)(F)F)c4)c(C)n3n2)cc1 was read as GLP1R ag inactive, GLP1R inv ag inactive, GLP1R cytotox inactive and PTHR1 agonist inactive.
For CCC(C)(C)C1CCC2(CC1)NC(=O)N(CC(=O)N(C)Cc1ccc(OC(F)F)cc1)C2=O (centres undefined) the results were GLP1R ag inactive, GLP1R inv ag 1.4µM, GLP1R cytotox inactive and PTHR1 agonist inactive.
